# Results filed as inconclusive are left out. The source made the active and inactive calls. How the source made its calls: active means hit-call score of the fitted dose curve at least 0.9, where 1 is the maximum; inconclusive means response in the unintended direction; inactive means score below 0.9.
# Assays:
# [1] = target: human Retinoic Acid Receptor beta (RARb), RARB (gene 5915) (UniProt P10826); test: ATG_RARb_TRANS: Attagene TRANS-FACTORIAL HepG2 Assay for human Retinoic Acid Receptor beta (AID 2283004)
# Chain of human Retinoic Acid Receptor beta (RARb), RARB (gene 5915) (P10826 whole entry, looked up, the tested form may be a part): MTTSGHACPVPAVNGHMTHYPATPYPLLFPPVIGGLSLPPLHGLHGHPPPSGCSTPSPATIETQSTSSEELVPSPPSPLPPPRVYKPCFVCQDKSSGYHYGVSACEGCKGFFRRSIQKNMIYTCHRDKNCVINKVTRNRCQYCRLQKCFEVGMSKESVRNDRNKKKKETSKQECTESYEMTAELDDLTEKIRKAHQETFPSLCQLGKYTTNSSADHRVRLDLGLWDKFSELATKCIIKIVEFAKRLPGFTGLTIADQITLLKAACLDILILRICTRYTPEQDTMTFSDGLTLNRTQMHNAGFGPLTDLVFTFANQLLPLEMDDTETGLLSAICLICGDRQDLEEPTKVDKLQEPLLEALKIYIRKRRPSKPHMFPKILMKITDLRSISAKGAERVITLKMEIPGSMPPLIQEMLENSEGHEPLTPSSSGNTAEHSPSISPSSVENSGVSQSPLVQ
# How it was run: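 Readout is reporter mRNA induction: RNA reverse-transcribed, PCR-amplified, FAM-labelled, HpaI-cut and resolved by capillary electrophoresis. Transiently transfected HepG2 cells carrying exogenous NR–Gal4 chimeras were dosed for 24 h; activity fitted upward relative to DMSO.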
# [2] = target: Nuclear receptor subfamily 1 group I member 2 (Homo sapiens) (UniProt O75469); test: ATG_PXR_TRANS: Attagene TRANS-FACTORIAL HepG2 Assay for human Pregnane X Receptor (PXR) (AID 2283008)
# Chain of Nuclear receptor subfamily 1 group I member 2 (Homo sapiens) (O75469 whole entry, looked up, the tested form may be a part): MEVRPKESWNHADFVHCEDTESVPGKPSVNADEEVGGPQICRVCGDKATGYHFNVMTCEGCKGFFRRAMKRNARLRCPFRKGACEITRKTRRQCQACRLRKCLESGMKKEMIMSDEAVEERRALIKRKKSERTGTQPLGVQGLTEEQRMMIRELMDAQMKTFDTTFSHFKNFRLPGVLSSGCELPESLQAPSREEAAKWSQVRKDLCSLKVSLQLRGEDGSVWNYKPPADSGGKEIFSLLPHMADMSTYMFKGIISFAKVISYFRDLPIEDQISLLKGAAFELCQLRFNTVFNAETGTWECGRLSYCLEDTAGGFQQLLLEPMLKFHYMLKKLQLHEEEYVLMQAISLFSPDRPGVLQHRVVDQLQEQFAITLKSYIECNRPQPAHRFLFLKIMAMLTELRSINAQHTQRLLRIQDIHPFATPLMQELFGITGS
# How it was run: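 Transactivation by exogenous PXR–GAL4 fusion measured as reporter transcript induction after 24 h compound treatment of transfected human HepG2 cells. Read-out via RT-PCR and capillary electrophoresis of labelled fragments, fitted upward relative to DMSO.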
# [3] = target: human Retinoic Acid Receptor gamma (RARg), RARG (gene 5916) (UniProt P13631); test: ATG_RARg_TRANS: Attagene TRANS-FACTORIAL HepG2 Assay for human Retinoic Acid Receptor gamma (RARg) (AID 2283009)
# Chain of human Retinoic Acid Receptor gamma (RARg), RARG (gene 5916) (P13631 whole entry, looked up, the tested form may be a part): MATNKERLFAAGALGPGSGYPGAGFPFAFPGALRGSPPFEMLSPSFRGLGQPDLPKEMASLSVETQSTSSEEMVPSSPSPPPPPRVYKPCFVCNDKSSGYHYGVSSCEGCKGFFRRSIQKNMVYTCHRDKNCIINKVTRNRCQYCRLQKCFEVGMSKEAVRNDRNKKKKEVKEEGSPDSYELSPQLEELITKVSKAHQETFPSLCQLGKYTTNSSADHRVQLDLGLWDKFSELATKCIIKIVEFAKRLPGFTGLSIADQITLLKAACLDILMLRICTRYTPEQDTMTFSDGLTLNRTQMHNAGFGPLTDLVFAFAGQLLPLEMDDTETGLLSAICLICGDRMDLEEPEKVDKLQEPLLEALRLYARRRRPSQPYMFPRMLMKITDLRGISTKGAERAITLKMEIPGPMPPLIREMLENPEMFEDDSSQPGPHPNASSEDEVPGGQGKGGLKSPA
# How it was run: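 TRANS format measured activity of exogenous NR-GAL4 fusion (RARg) in transfected HepG2 liver cells after 24 h dosing. Induced reporter RNA was detected by RT-PCR/capillary electrophoresis fluorescence, analysed in the positive direction against DMSO.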
# [4] = target: Peroxisome proliferator-activated receptor gamma (Homo sapiens) (UniProt P37231); test: ATG_PPARg_TRANS: Attagene TRANS-FACTORIAL HepG2 Assay for human Peroxisome Proliferator-activated Receptor-gamma (PPARg) (AID 2283007)
# Chain of Peroxisome proliferator-activated receptor gamma (Homo sapiens) (P37231 whole entry, looked up, the tested form may be a part): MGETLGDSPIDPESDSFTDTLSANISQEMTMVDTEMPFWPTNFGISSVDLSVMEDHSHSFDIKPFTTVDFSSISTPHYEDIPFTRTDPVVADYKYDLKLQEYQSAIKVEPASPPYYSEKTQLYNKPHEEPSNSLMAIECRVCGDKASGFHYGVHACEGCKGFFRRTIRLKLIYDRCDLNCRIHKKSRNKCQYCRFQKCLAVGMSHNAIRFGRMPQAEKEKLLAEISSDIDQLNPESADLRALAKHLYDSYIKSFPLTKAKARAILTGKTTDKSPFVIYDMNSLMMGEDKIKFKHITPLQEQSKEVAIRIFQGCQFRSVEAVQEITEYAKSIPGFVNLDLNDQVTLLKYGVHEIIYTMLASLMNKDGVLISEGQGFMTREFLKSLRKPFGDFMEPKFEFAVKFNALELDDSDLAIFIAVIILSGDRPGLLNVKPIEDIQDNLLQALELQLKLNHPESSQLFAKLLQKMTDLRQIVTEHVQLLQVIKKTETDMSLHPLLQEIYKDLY
# How it was run: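 Chimeric NR-Gal4 transactivation is measured in transiently transfected HepG2 cells by reporter mRNA induction at 24 h. Detection uses RT-PCR with fluorescent labelling and capillary electrophoresis; DMSO defines baseline.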
# [5] = target: Retinoic acid receptor alpha (Homo sapiens) (UniProt P10276); test: ATG_RARa_TRANS: Attagene TRANS-FACTORIAL HepG2 Assay for human Retinoic Acid Receptor alpha (RARa) (AID 2283005)
# Chain of Retinoic acid receptor alpha (Homo sapiens) (P10276 whole entry, looked up, the tested form may be a part): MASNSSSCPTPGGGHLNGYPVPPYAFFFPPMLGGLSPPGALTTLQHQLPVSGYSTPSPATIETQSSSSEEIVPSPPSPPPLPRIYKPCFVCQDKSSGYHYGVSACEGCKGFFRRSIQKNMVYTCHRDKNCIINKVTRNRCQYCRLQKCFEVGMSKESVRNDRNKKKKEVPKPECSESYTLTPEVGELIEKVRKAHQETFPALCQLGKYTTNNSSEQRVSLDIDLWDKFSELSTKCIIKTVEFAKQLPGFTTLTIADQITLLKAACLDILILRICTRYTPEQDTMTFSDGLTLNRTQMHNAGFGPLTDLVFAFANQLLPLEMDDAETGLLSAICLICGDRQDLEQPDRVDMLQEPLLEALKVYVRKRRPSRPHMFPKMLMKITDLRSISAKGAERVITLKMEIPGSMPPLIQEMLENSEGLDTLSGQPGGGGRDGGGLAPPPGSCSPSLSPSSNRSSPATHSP
# How it was run: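 HepG2 transiently transfected with multiplex GAL4-UAS reporter units including a human RARa–GAL4 chimera; 24 h compound exposure. Reporter mRNA quantified by RT-PCR, 6-FAM labeling and capillary electrophoresis; gain of signal versus DMSO.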
# [6] = target: human Peroxisome Proliferator-activated Receptor delta (PPARd), PPARD (gene 5467) (UniProt Q03181); test: ATG_PPARd_TRANS: Attagene TRANS-FACTORIAL HepG2 Assay for human Peroxisome Proliferator-activated Receptor delta (PPARd) (AID 2283002)
# Chain of human Peroxisome Proliferator-activated Receptor delta (PPARd), PPARD (gene 5467) (Q03181 whole entry, looked up, the tested form may be a part): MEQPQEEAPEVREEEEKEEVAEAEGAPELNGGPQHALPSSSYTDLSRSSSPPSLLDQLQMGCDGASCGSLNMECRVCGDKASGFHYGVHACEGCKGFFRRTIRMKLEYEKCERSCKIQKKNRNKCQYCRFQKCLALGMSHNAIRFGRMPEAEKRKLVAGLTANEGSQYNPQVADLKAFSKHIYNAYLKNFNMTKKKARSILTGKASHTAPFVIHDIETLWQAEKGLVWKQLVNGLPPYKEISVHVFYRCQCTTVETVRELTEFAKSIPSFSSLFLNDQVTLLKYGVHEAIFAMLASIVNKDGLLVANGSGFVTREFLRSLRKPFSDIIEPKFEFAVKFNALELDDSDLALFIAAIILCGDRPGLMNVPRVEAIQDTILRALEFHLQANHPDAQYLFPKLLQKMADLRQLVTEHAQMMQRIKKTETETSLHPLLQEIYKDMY
# How it was run: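 Fluorescence from capillary electrophoresis of labelled RT-PCR reporter fragments gives the signal; DMSO sets baseline. Cells: HepG2 transiently carrying GAL4-UAS reporter units plus chimeric nuclear receptor-Gal4 proteins, exposed to chemicals for 24 h.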
structure (smiles),measurement,setting,value
NC(=O)NC(N)=O,outcome,[1],inactive
same,outcome,[2],inactive
same,outcome,[3],inactive
CNC(=C[N+](=O)[O-])NCCSCc1ccc(CN(C)C)o1,outcome,[1],inactive
same,outcome,[4],inactive
same,outcome,[2],inactive
same,outcome,[3],inactive
O=C(O)c1ccccc1O,outcome,[5],inactive
same,outcome,[4],inactive
same,outcome,[2],inactive
CC1(C)CC(=O)CC(C)(C)N1,outcome,[6],inactive
same,outcome,[4],inactive
same,outcome,[2],inactive
COc1ccc2[nH]cc(CCNC(C)=O)c2c1,outcome,[6],inactive
same,outcome,[4],inactive
same,outcome,[2],inactive
C[N+](C)(C)CCO,outcome,[6],inactive
same,outcome,[4],inactive
same,outcome,[2],inactive
O=C(O)c1cccc(Cl)n1,outcome,[1],inactive
same,outcome,[2],inactive
CC(C)COC(=O)c1ccccc1,outcome,[1],inactive
same,outcome,[2],inactive
CC/C=C\CCOC(=O)C(C)C,outcome,[5],inactive
same,outcome,[4],inactive
CCCCCC(=O)O[C@]1(C(C)=O)CC[C@H]2[C@@H]3CCC4=CC(=O)CC[C@]4(C)[C@H]3CC[C@@]21C,outcome,[6],inactive
same,AC50,[4],3.22 µM (active)
same,AC50,[2],0.313 µM (active)
Brc1cc(Br)cc(Br)c1,outcome,[6],inactive
same,outcome,[4],inactive
same,outcome,[2],inactive
CCC(C)(C)C1CCC(OC)CC1 (stereo not given),outcome,[6],inactive
same,outcome,[4],inactive
same,AC50,[2],8.16 µM (active)
CCC(C)(C)C1CCC(=O)CC1,outcome,[1],inactive
same,outcome,[5],inactive
same,outcome,[4],inactive
same,AC50,[2],15.3 µM (active)
same,outcome,[3],inactive
Cc1cc(O)c(C)c(C)c1O,outcome,[6],inactive
same,AC50,[4],32.4 µM (active)
same,AC50,[2],22 µM (active)
O=C1Cc2ccccc2C1,outcome,[6],inactive
same,outcome,[4],inactive
same,AC50,[2],27.9 µM (active)
CCCCCCCC(=O)N(C)C,outcome,[6],inactive
same,outcome,[4],inactive
same,outcome,[2],inactive
same,outcome,[3],inactive
CC(=O)CC(C)(C)C1CCCCC1,outcome,[1],inactive
same,outcome,[5],inactive
same,outcome,[2],inactive
same,outcome,[3],inactive
CC(C)(O)C(=O)c1ccc(OCCO)cc1,outcome,[6],inactive
same,outcome,[2],inactive
Cc1cc(N)n(-c2ccccc2)n1,outcome,[6],inactive
same,outcome,[4],inactive
same,outcome,[2],inactive
CC(C)C(=O)OCC=Cc1ccccc1,outcome,[6],inactive
same,outcome,[4],inactive
same,AC50,[2],22.1 µM (active)
C=CCOCC(O)CO (stereo not given),outcome,[2],inactive
O=c1cc(-c2ccc(O)cc2)oc2cc(O)cc(O)c12,AC50,[4],18.2 µM (active)
same,outcome,[3],inactive
CCCC1CCOC(C)S1 (stereo not given),outcome,[2],inactive
Cc1ccncc1,outcome,[2],inactive
O=C(O)c1ccco1,outcome,[2],inactive
C=C/C(C)=C/C/C=C(\C)CCC=C(C)C,AC50,[2],6.85 µM (active)
CC(O)CNCC(C)O (stereo not given),outcome,[4],inactive
same,outcome,[2],inactive
CCCCCCCCCCCCN1CCOCC1,outcome,[4],inactive
same,outcome,[2],inactive
CC(O)CN (stereo not given),outcome,[4],inactive
same,outcome,[2],inactive
same,outcome,[3],inactive
CCC=C(C)C=O,outcome,[4],inactive
same,outcome,[2],inactive
CC(C)(O)CCc1ccccc1,outcome,[4],inactive
same,outcome,[2],inactive
CC(=O)CCC(=O)O,outcome,[4],inactive
same,outcome,[2],inactive
CC1=CC(O)CC(C)(C)C1 (stereo not given),outcome,[4],inactive
same,outcome,[2],inactive
CC/C=C\C#N,outcome,[4],inactive
same,outcome,[2],inactive
C=COCC1CCC(COC=C)CC1 (stereo not given),outcome,[4],inactive
same,outcome,[2],inactive
COc1ccc(N)c(C)c1,outcome,[2],inactive
CCCc1ccc(N)cc1,outcome,[4],inactive
CC(=O)N(C)C,outcome,[2],inactive
CCOC(=O)CC1(C)OCC(C)O1 (stereo not given),outcome,[2],inactive
same,outcome,[3],inactive
Nc1ccn([C@H]2CC[C@@H](CO)O2)c(=O)n1,outcome,[4],inactive
same,outcome,[2],inactive
CC(C)OB(OC(C)C)OC(C)C,outcome,[4],inactive
same,outcome,[2],inactive
CCC(C)(C)c1cc(O)c(C(C)(C)CC)cc1O,outcome,[4],inactive
same,AC50,[2],7.37 µM (active)
CC(C)N(c1ccccc1)C(C)C,outcome,[2],inactive
CC(C)COC(=O)c1ccccc1O,outcome,[4],inactive
same,outcome,[2],inactive
CCCCCCC(O)CCOC(C)=O (stereo not given),outcome,[4],inactive
same,AC50,[2],15.2 µM (active)
CCC(CC)CO,outcome,[4],inactive
same,outcome,[2],inactive
CC/C=C\CCCCO,outcome,[4],inactive
same,outcome,[2],inactive
Cc1ccc(C(C)(C)O)cc1,outcome,[2],inactive
Cc1cccc(C)c1,outcome,[4],inactive
CCCCC(CC)COCCO (stereo not given),outcome,[4],inactive
same,outcome,[2],inactive
CC1=CCC(=C(C)C)CC1,outcome,[4],inactive
same,AC50,[2],6.82 µM (active)
CC(C)CCOC(=O)CC(C)C,outcome,[4],inactive
same,outcome,[2],inactive
CC(=O)OC/C=C(C)/C=C/C=C(C)/C=C/C1=C(C)CCCC1(C)C,AC50,[4],27.3 µM (active)
same,AC50,[2],0.418 µM (active)
CCCCOCCOC(=O)c1ccccc1C(=O)OCCOCCCC,AC50,[4],27.5 µM (active)
same,AC50,[2],7.61 µM (active)
same,outcome,[3],inactive
CCCCN(CCCC)CCCCCCN(CCCC)CCCC,outcome,[4],inactive

# Source: PubChem BioAssay (EPA / NIEHS)
